Measured values as given in PubChem BioAssay (Tox21).
Where “and” joins values, the source holds several entries; their conditions need not be identical. Equal entries are not always repeated. Inconclusive results are not listed. Some structures have more than one record in an assay (separate samples or runs), and their calls can disagree. Calls of active or inactive are those of the source. Unless noted, calls follow the shape of the dose curve; as a rule, active = well fitted curve in the direction sought with a large enough effect in the repeat runs; inconclusive = weak or mixed curves; inactive = no such curve, though single readings can be large; an effect the other way counts as inactive or inconclusive.

Tests used:
[1] = qHTS assay to identify small molecule antagonists of the thyroid receptor (TR) signaling pathway - cell viability counter screen (AID 743064); also: nearly all actives have a fitted effect of over 50% in size
Outline: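 Rat GH3 pituitary tumor cells stably expressing two TR response elements driving luciferase were plated, rested 4 h, then dosed with library compounds and T3 (1 nM final). After 23.5 h at 37 °C, CellTiter-Fluor was added for 30 min and fluorescence recorded.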

[2] = qHTS assay to identify small molecule antagonists of the thyroid receptor (TR) signaling pathway (AID 743065); also: series mostly up to about 70 µM; nearly all actives have a fitted effect of over 55% in size
Outline: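 Antagonism measured as loss of luciferase signal in GH3 cells stably carrying a TRE-luciferase reporter, co-treated with compound and T3 (1 nM final) for 23.5 h at 37 C. Viability was read in the same well by CellTiter-Fluor.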

[3] = tested on: thyroid hormone receptor (rat, GH3 cells); experiment: qHTS assay to identify small molecule agonists of the thyroid receptor (TR) signaling pathway (AID 743066; calls by dose curve)
[4] = molecular target: Estrogen receptor (Homo sapiens) (UniProt P03372); experiment: qHTS assay to identify small molecule antagonists of the estrogen receptor alpha (ER-alpha) signaling pathway (AID 743069; active = well fitted curve in the direction sought with a large enough effect in the signal ratio in the repeat runs, not every such curve was filed as active; the % refers to the signal ratio)
Estrogen receptor (Homo sapiens), sequence (P03372 whole entry, looked up): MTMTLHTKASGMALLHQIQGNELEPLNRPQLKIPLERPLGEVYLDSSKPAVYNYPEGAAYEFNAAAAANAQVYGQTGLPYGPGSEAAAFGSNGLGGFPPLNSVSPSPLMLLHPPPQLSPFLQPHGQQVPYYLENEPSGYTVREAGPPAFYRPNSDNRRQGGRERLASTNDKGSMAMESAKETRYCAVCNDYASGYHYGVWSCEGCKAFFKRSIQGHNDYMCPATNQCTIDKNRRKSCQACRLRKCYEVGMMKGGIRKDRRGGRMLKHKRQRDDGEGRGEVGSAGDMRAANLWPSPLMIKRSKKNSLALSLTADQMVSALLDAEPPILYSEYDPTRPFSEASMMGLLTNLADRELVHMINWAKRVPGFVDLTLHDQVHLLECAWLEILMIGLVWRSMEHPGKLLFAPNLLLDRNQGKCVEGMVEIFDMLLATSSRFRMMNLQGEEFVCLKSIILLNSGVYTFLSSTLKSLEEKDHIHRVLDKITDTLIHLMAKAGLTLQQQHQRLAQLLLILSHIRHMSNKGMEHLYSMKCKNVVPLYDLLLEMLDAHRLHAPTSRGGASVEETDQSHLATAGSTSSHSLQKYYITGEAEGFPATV
Outline: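 Antagonist mode: compounds in DMSO were co-added with 17beta-estradiol to ER-alpha-bla HEK293 cells (2% charcoal-stripped serum) and left 18 h at 37C. Reporter inhibition was measured as FRET fluorescence after 2 h LiveBLAzer substrate at room temperature.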

[5] = qHTS assay to identify small molecule antagonists of the estrogen receptor alpha (ER-alpha) signaling pathway - cell viability counter screen (AID 743074; calls by dose curve;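 also: HEK293 cells carrying ER-alpha-UAS-bla reporter stimulated with 17beta-estradiol; nearly all actives have a fitted effect of over 45% in size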)
[6] = molecular target: Estrogen receptor (Homo sapiens) (UniProt P03372); experiment: qHTS assay to identify small molecule agonists of the estrogen receptor alpha (ER-alpha) signaling pathway (AID 743075; calls by dose curve;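 also: HEK293 GripTite cells with ER-alpha and UAS-driven beta-lactamase reporter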; also: potency is read from the fitted curve at half-maximal effect)
[7] = molecular target: Estrogen receptor (Homo sapiens) (UniProt P03372); experiment: qHTS assay to identify small molecule agonists of the estrogen receptor alpha (ER-alpha) signaling pathway using the BG1 cell line (AID 743079); also: nearly all actives have a fitted effect of over 20% in size; also: potency is read from the fitted curve at half-maximal effect
[8] = qHTS assay to identify small molecule antagonists of the estrogen receptor alpha (ER-alpha) signaling pathway using the BG1 cell line (AID 743080; calls by dose curve;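 also: BG1 cells stimulated with 17beta-estradiol alongside compound; series mostly up to about 70 µM; nearly all actives have a fitted effect of over 25% in size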)
Outline: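 Luciferase inhibition measured with ONE-Glo after 30 min at RT in BG1Luc4E2 cells given test compounds and 17beta-estradiol for 21.5 h at 37 C; CellTiter-Fluor viability read in the same wells beforehand.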

[9] = qHTS assay to identify small molecule antagonists of the estrogen receptor alpha (ER-alpha) signaling pathway using the BG1 cell line - cell viability counter screen (AID 743081);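 also: compound given together with 17beta-estradiol as the ER stimulus; series mostly up to about 70 µM; nearly all actives have a fitted effect of over 45% in size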
Aromatase (Homo sapiens) = Aromatase (Homo sapiens) (UniProt P11511); experiment: qHTS assay to identify aromatase inhibitors (AID 743083); also: series mostly up to about 70 µM; nearly all actives have a fitted effect of over 55% in size
Aromatase (Homo sapiens), sequence (P11511 whole entry, looked up): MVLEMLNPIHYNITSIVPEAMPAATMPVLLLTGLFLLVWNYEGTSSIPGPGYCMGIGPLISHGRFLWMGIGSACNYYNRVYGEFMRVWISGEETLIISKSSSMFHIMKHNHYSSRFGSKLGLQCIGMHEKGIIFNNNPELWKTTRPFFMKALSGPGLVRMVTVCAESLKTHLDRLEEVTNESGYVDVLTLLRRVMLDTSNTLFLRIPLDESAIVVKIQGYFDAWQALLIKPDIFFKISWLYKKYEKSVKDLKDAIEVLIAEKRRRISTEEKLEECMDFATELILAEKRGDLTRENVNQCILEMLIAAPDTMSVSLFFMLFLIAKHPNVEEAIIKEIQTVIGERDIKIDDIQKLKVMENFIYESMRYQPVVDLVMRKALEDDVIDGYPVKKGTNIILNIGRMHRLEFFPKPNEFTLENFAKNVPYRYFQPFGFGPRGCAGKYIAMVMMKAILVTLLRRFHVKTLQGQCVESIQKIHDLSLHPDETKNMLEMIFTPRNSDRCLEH

[10] = qHTS assay to identify aromatase inhibitors - cell viability counter screen (AID 743084);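 also: cells stimulated with testosterone during compound exposure; nearly all actives have a fitted effect of over 55% in size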
[11] = molecular target: Aryl hydrocarbon receptor (Homo sapiens) (UniProt P35869); experiment: qHTS assay to identify small molecule that activate the aryl hydrocarbon receptor (AhR) signaling pathway (AID 743085); also: nearly all actives have a fitted effect of over 15% in size; also: potency is read from the fitted curve at half-maximal effect;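 as to activation: HG2L7.5c1 human HepG2 liver cells with stably integrated DRE-driven firefly reporter; series mostly up to about 70 µM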
Aryl hydrocarbon receptor (Homo sapiens), sequence (P35869 whole entry, looked up): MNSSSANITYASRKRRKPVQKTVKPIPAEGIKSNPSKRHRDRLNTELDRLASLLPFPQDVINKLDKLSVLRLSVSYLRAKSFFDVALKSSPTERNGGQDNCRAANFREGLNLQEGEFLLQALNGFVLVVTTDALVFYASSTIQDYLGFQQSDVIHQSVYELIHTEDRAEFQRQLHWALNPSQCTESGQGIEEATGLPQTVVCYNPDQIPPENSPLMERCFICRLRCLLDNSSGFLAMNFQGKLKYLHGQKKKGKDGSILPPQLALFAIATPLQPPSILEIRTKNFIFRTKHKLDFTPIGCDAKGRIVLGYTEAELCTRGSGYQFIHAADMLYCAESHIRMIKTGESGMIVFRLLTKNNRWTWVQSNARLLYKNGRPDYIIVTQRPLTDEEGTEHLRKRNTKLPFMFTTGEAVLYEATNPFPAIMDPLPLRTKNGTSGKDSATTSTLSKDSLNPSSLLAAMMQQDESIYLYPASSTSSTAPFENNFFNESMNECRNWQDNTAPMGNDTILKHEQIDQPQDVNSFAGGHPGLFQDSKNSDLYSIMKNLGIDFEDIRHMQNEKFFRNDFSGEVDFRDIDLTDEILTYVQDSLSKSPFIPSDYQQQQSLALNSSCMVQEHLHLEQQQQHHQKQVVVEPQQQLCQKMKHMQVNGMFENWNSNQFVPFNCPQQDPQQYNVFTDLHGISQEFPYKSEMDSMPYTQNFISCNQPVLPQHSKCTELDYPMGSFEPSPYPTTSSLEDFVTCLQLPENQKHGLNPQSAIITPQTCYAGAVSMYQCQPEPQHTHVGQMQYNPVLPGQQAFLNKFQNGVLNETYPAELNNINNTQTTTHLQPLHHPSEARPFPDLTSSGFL
Outline: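 Compounds were tested in HepG2 hepatocellular carcinoma cells harbouring a stably integrated luciferase gene under control of 20 DREs. Increased reporter signal after 24 h treatment at 37C was taken as AhR activation.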

[12] = qHTS assay to identify small molecule that activate the aryl hydrocarbon receptor (AhR) signaling pathway - cell viability counter screen (AID 743086);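 also: HepG2 liver cells carrying the AhR DRE luciferase reporter; series mostly up to about 70 µM; nearly all actives have a fitted effect of over 45% in size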
Outline: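 Cytotoxicity counter screen: CellTiter-Fluor signal (30 min, 37 C) in 4000 HepG2 cells/well carrying the DRE-luciferase reporter, following 24 h compound exposure at 37 C.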

[13] = molecular target: Peroxisome proliferator-activated receptor gamma (Homo sapiens) (UniProt P37231); experiment: qHTS assay to identify small molecule agonists of the peroxisome proliferator-activated receptor gamma (PPARg) signaling pathway (AID 743094; active = well fitted activation curve with a large enough effect in the signal ratio in the repeat runs, not every such curve was filed as active; the % refers to the signal ratio)
Peroxisome proliferator-activated receptor gamma (Homo sapiens), sequence (P37231 whole entry, looked up): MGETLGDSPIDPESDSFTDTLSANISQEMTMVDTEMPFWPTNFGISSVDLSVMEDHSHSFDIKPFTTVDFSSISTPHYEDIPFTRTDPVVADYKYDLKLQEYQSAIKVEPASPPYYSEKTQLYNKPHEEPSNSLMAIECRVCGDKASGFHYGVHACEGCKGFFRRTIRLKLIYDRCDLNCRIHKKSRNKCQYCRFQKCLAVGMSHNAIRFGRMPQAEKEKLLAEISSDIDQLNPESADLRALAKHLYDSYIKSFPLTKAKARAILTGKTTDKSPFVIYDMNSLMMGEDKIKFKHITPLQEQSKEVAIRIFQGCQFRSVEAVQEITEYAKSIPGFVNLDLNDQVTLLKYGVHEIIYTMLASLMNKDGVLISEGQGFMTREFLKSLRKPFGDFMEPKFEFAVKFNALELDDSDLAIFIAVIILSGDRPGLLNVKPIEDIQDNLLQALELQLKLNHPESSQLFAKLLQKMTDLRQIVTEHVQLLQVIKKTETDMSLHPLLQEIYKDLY
Outline: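 Cell-based bla reporter, HEK293H background, PPARg-driven UAS. Pre-incubation 5 h, 37C, 5% CO2. Compound 17 h, 37C. Substrate 1 h RT; fluorescence.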

[14] = molecular target: Peroxisome proliferator-activated receptor gamma (Homo sapiens) (UniProt P37231); experiment: qHTS assay to identify small molecule antagonists of the peroxisome proliferator-activated receptor gamma (PPARg) signaling pathway (AID 743191; calls by dose curve; also: series mostly up to about 63 µM; nearly all actives have a fitted effect of over 30% in size)
Outline: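 Beta-lactamase reporter under UAS control in HEK293H PPARg-bla cells; compound treatment 17 h at 37C. Read-out: fluorescence intensity after 1 h room-temperature incubation with LiveBLAzer B/G FRET substrate.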

[15] = qHTS assay to identify small molecule antagonists of the peroxisome proliferator-activated receptor gamma (PPARg) signaling pathway - cell viability counter screen (AID 743194); also: nearly all actives have a fitted effect of over 55% in size
Outline: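 Viability was measured as CellTiter-Glo luminescence in GeneBLAzer PPARg UAS-bla HEK293H cells. These cells had been exposed 17 h at 37 C to compounds together with rosiglitazone at 50 nM final, with the beta-lactamase readout taken in the same wells.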

[16] = qHTS assay for small molecule agonists of the antioxidant response element (ARE) signaling pathway (AID 743202; active = well fitted activation curve with a large enough effect in the signal ratio in the repeat runs, not every such curve was filed as active; the % refers to the signal ratio)
Outline: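 After 16 hours of compound treatment at 37 C, HepG2 cells with a stably integrated ARE-driven beta-lactamase reporter were loaded 2 hours at room temperature with LiveBLAzer B/G FRET substrate and fluorescence intensity measured.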

[17] = qHTS assay for small molecule activators of the heat shock response signaling pathway - cell viability counter screen (AID 743209); also: nearly all actives have a fitted effect of over 50% in size
Outline: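 Same-well multiplex: after 2.5 h room-temperature incubation with LiveBLAzer B/G substrate and fluorescence reading, CellTiter-Glo reagent was added to HSE-bla HeLa cells that had received compound for 5 h at 37 C; luminescence read after 30 min.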

[18] = qHTS assay for small molecule agonists of the antioxidant response element (ARE) signaling pathway - cell viability counter screen (AID 743203; calls by dose curve; also: nearly all actives have a fitted effect of over 55% in size)
Outline: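 Measured in the same wells as the beta-lactamase ARE reporter, this read-out is CellTiter-Glo luminescence from HepG2 ARE-bla cells given compounds for 16 hrs.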

[19] = qHTS assay for small molecule activators of the heat shock response signaling pathway (AID 743210; active = well fitted activation curve with a large enough effect in the signal ratio in the repeat runs, with a control signal flat, not every such curve was filed as active; the % refers to the signal ratio; also: series mostly up to about 63 µM)
Outline: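 Compound exposure lasted 5 h at 37 C in HeLa cells carrying a heat-shock-element-driven beta-lactamase reporter. Read-out: fluorescence intensity after 2.5 h room-temperature loading with LiveBLAzer B/G FRET substrate.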

Measured: Potency

CCNC(=S)NCC
inactive and 54.5 µM (active): [7]
not listed: [18] | [19]
inactive: all other assays above

CCCCCCCCCCCC(=O)OC
not listed: [8]
inactive: all other assays above

CSc1ccc(Cl)cc1
not listed: [8] | [19]
inactive: all other assays above

CC(=O)OCc1ccccc1
not listed: [8] | [16] | [19]
inactive: all other assays above

C[Si]1(C)O[Si](C)(C)O[Si](C)(C)O[Si](C)(C)O1
not listed: [14]
inactive: all other assays above

Brc1ccc(Br)c(Br)c1
not listed: [8]
inactive: all other assays above

OC1C(O)C(O)C(O)C(O)C1O (stereo not drawn)
not listed: [16]
inactive: all other assays above

C[C@]12CCC(=O)C=C1CC[C@@H]1[C@@H]2[C@@H](O)C[C@@]2(C)[C@H]1CC[C@]2(O)C(=O)CO
not listed: [4] | [6] | [7] | [8]
inactive: all other assays above

CC1(C)OC[C@@H]2O[C@@]3(C(=O)O)OC(C)(C)O[C@H]3[C@@H]2O1
not listed: [4] | [6] | [7] | [8] | [19]
inactive: all other assays above

Cc1ccc([N+](=O)[O-])cc1S(=O)(=O)O
not listed: [8] | [15] | [19]
inactive: all other assays above

NCCN1CCNCC1
not listed: [5] | [8]
inactive: all other assays above

CC(=O)c1ccc(O)cc1
not listed: [4] | [8] | [19]
inactive: all other assays above

CCCCCCCCCCO
not listed: [8] | [16] | [18]
inactive: all other assays above

CCNc1cccc(C)c1
not listed: [8] | [15] | [16] | [18]
inactive: all other assays above

O=[N+]([O-])c1ccc2nc[nH]c2c1
not listed: [5] | [8] | [11] | [16] | [18]
inactive: all other assays above

C=CC[N+](C)(C)CC=C
not listed: [4] | [6] | [7] | [8] | [18] | [19]
inactive: all other assays above

C=C(C)CNCC
not listed: [4] | [6] | [7] | [8]
inactive: all other assays above

COCCCN
not listed: [8] | [11] | [14] | [15] | [16] | [19]
inactive: all other assays above

NCCCCCCN
not listed: [4] | [6] | [7] | [8] | [18]
inactive: all other assays above

COc1ccccc1OCC(O)CO (stereo not drawn)
not listed: [4] | [6] | [7] | [8] | [19]
inactive: all other assays above

COCCOC(=O)c1ccccc1C(=O)OCCOC
not listed: [4] | [6] | [7] | [8] | [19]
inactive: all other assays above

COc1ccc(N)c(C)c1
not listed: [7] | [8] | [13] | [14] | [16]
inactive: all other assays above

COc1ccc([N+](=O)[O-])cc1N
not listed: [8] | [11] | [15] | [16]
inactive: all other assays above

CCCCCCO
not listed: [7] | [8] | [16]
inactive: all other assays above

CC(=O)CC(C)(C)O
not listed: [8] | [11] | [18]
inactive: all other assays above

O=C(O)c1cc2ccccc2cc1O
inactive and 49 µM [activator] (active): [6]
active: [7] 54.1 µM and 48.6 µM | [11] 60.7 µM and 30.6 µM
not listed: [8] | [15] | [16] | [18] | [19]
inactive: all other assays above

COc1ccc(CCC(C)=O)cc1
not listed: [4] | [6] | [7] | [8] | [19]
inactive: all other assays above

CCOCCOCCOCCO
not listed: [4] | [6] | [7] | [8] | [18]
inactive: all other assays above

CCNc1ccccc1
not listed: [4] | [6] | [7] | [8] | [15]
inactive: all other assays above

C=CC(=O)OCCC(=O)O
not listed: [8] | [16] | [18] | [19]
inactive: all other assays above

CC(C)(Oc1ccc(CCNC(=O)c2ccc(Cl)cc2)cc1)C(=O)O
not listed: [8] | [13] | [18] | [19]
inactive: all other assays above

CCc1ccccc1CC
not listed: [8] | [15] | [16]
inactive: all other assays above

CNC(=O)Oc1ccc2c(c1)[C@]1(C)CCN(C)[C@@H]1N2C
not listed: [8] | [11]
inactive: all other assays above

O=C(O)c1ccc(C(=O)O)c(C(=O)O)c1
not listed: [5] | [16] | [19]
inactive: all other assays above
